S1P1 ag: activates the human S1P1 receptor; S1P1 agonist cell-based reporter assay; 16,000 compounds, 1.5% hits; activation, % at 4.5 µM; in the data active = activation above about 80%
TLR4 MyD88 blk: inhibitors of human TLR4-MyD88 binding; Toll-like receptor 4 (Homo sapiens), O00206; Cell-based TLR4-MyD88 binding inhibition assay; inhibition, % at 10 µM; 16,000 compounds, 0.06% hits; in the data active = inhibition above about 45%
Target sequence (O00206 whole entry, looked up): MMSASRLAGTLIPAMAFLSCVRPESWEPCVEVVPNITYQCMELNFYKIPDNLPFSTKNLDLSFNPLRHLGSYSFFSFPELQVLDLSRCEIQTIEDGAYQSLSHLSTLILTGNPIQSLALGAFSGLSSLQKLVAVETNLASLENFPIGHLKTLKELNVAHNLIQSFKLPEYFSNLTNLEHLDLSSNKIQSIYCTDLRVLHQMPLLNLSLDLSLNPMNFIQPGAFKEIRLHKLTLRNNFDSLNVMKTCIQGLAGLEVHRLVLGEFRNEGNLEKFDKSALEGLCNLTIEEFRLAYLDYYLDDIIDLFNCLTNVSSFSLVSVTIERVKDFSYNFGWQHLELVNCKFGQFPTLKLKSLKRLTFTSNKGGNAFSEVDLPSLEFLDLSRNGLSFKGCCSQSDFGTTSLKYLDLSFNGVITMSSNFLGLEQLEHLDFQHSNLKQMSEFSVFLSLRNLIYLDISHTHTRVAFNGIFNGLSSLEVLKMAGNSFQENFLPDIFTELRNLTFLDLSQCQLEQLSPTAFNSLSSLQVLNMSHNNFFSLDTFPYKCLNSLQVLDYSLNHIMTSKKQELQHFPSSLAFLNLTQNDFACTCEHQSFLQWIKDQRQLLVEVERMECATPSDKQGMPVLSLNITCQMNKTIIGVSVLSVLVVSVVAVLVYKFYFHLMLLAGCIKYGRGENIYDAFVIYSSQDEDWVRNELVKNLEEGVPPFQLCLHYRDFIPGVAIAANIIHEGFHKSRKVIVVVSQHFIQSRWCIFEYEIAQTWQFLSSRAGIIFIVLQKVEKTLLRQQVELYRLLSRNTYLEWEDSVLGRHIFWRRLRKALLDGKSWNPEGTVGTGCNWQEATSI
NOTCH agonist: agonists of NOTCH signaling; activation, % at 2.5 µM; NOTCH signaling luciferase reporter cells, luminescence; 15,000 compounds, 0.4% hits; in the data active = activation above about 2.2%
rat GALR2 agon: agonists of rat galanin receptor 2 (GALR2); Galanin receptor type 2 (Rattus norvegicus), O08726; cell-based GALR2 agonist screen; activation, % at 10 µM; 16,000 compounds, 0.5% hits; AID 833, 2007; in the data active = activation above about 15%
Hits are given with their value; - = inactive; . = no result shown. Shown are actives, neighbours in structure and some others; about 2.4% of the full set was active somewhere.

SMILES	S1P1 ag	TLR4 MyD88 blk	NOTCH agonist	rat GALR2 agon
O=C(CC(C(=O)c1ccccc1)c1cccs1)c1ccc(Cl)cc1 (stereo not drawn)	-	-	-	-
N#CC(C#N)=NNc1ccc(F)cc1F	104.7	-	-	-
CCOc1ncnc2c1nnn2Cc1ccccc1Cl	-	-	-	20.3
CC(C)n1cc(-c2nc(C(=O)NNC(=O)C(C)(C)C)cs2)c(=O)n(Cc2ccccc2)c1=O	-	-	-	-
N#C/C(=N\O)C(=O)c1ccc(Cl)cc1	-	-	-	-
CC(C)(O)C#Cc1ccccn1	-	-	-	27.2
O=C(O)/C=C/C(=O)Nc1ccc(N2CCCCCC2)c(NC(=O)/C=C/C(=O)O)c1	-	-	2.4	-
Cn1ccnc1CS(=O)(=O)c1cc(Cl)c(Oc2ccc([N+](=O)[O-])cc2Cl)c(Cl)c1	104.5	-	-	-
CC1SCC(=NO)CS1 (stereo not drawn)	-	-	-	-
CS(=O)c1ccccc1[N+](=O)[O-] (stereo not drawn)	-	-	-	-
CC(C)(C)c1cc(C(=O)/C(C#N)=N/Nc2cccc(Cl)c2)no1	108.0	-	-	-
Nc1nnc(Sc2cc3c(cc2[N+](=O)[O-])C(=O)NC3=O)s1	-	-	-	-
O=[N+]([O-])c1ccc(-c2csc(-c3ccncc3)n2)cc1	-	-	-	-
Cc1[nH]c2ccccc2c1SCc1n[nH]c(=S)n1C	-	-	-	20.1
Cc1ccc2c(n1)CC(C)(C)C/C2=N/O	-	-	-	-
N#C/C(=N\Nc1ccc(F)cc1)C(=O)c1ccc(Cl)cc1	103.1	-	-	-
CC1=NN(c2ccccc2)C(=O)/C1=C\c1ccc(-c2cccc([N+](=O)[O-])c2)o1	-	-	-	-
O=C(Nc1ccccc1C(=O)NNc1c(Cl)cc(Cl)cc1Cl)c1cccs1	-	-	-	-
COc1c(Cl)cc(Cl)c(OC)c1C(=O)Nc1cccc(OC(C)C)c1	-	-	-	-
COc1ccc(-c2cc(-c3ccc(OC)cc3)c3c(=O)n(C)c(=O)n(C)c3n2)cc1	81.2	.	-	-
COc1ccc(CCN2C(=O)CCC(C(=O)O)C2c2cc(OC)c(OC)c(OC)c2)cc1OC (stereo not drawn)	116.4	-	-	-
Cc1cc(-c2n[nH]c(=S)n2C)nn1-c1ccc([N+](=O)[O-])cc1	99.7	-	-	-
Cc1ccc(S(=O)(=O)OCC(O)CNC2Cc3ccccc3C2)cc1 (stereo not drawn)	-	-	-	-
CC(=O)n1nccc1-c1c(C)nc2ccccn12	-	-	-	-
COc1ccc(-c2noc(-c3ccccc3)n2)cc1OC1CCCC1	98.3	-	-	-
SMILES	S1P1 ag	TLR4 MyD88 blk	NOTCH agonist	rat GALR2 agon
COc1ccc(-c2nc(-c3cccc(C)c3)no2)cc1OC	96.8	-	-	-
COC(=O)c1cccc(NC(=O)c2ccccc2)c1	-	-	-	-
CCO/C=C(\C#N)S(=O)(=O)Cc1ccco1	-	-	-	-
COC(=O)c1cccc(NC(=O)NC(=O)c2cccs2)c1	-	-	-	16.2
Cc1onc(-c2ccccc2)c1NC(=O)Nc1ccc(-n2ccc(C(F)(F)F)n2)cc1	97.9	-	-	-
CCOC(=O)c1sc(SC)nc1NS(=O)(=O)c1cc(C(F)(F)F)cc(C(F)(F)F)c1	-	-	.	-
Cc1cn[nH]c1-c1cccs1	-	-	-	-
O=C(Cc1ccc([N+](=O)[O-])cc1)Nc1nccs1	-	-	3.0	-
CC12CCC(=O)C=C1CCC2=O (stereo not drawn)	-	53.0	-	-
COC(=O)c1scc(C#N)c1N/N=C(\C#N)S(=O)(=O)c1cccs1	-	-	-	-
CCc1nc2ccccc2nc1N1CCN(S(=O)(=O)c2ccccc2)CC1	-	-	-	-
CSc1cccc(NC(=S)Nc2cccc(SC)c2)c1	-	-	2.5	-
N#C/C(=N\Nc1ccc(C(F)(F)F)cc1)S(=O)(=O)c1cccs1	110.4	-	-	-
Cc1cc(-c2onc(C)c2C(=O)O/N=C(\N)c2cccc(C(F)(F)F)c2)no1	-	-	-	-
O=S(=O)(c1ccccc1)N1CCN(c2ncnc3sccc23)CC1	92.1	-	-	-
N/C(=N\OC(=O)c1cccc(C(F)(F)F)n1)c1cccc(C(F)(F)F)c1	90.7	-	-	-
COc1ccc(-c2nc(-c3cccc([N+](=O)[O-])c3)cs2)cc1	-	-	3.3	-
Cc1cc(N=Nc2ccc(Cl)cc2)cc(CN2CCOCC2)c1O	95.3	-	-	-
COc1ccc(/C=C2/N=C(c3ccccc3)NC2=O)cc1	-	-	-	15.0
COc1cc(Cl)ccc1N/N=C(\C#N)C(N)=O	-	-	-	-
COC(=O)c1sc(C(F)(F)F)c(-c2ccccc2)c1N	98.3	.	-	-
OC(COc1ccc(C23CC4CC(CC(C4)C2)C3)cc1)CN1CCCCC1 (stereo not drawn)	-	-	-	26.7
O=[N+]([O-])c1ccc(OCS(=O)(=O)c2ccc(F)cc2F)c(Cl)c1	-	-	-	-
O=C(NCc1ccccn1)c1cccnc1SCCS(=O)(=O)c1cccc(C(F)(F)F)c1	116.9	-	-	-
COc1ccc(S(=O)(=O)N2CCN(c3ccc(C(F)(F)F)cc3[N+](=O)[O-])CC2)cc1OC	-	-	-	79.7
SMILES	S1P1 ag	TLR4 MyD88 blk	NOTCH agonist	rat GALR2 agon
COc1ccc(Br)c(-c2nc(CS(=O)(=O)c3ccsc3)no2)c1	-	-	-	-
C=C(C)c1ccccc(=O)c1O	-	-	4.9	-
COC(=O)c1sc(SC)c(C#N)c1-c1cccc(C(F)(F)F)c1	-	-	-	-
N#Cc1ccc(N2CCN(S(=O)(=O)c3ccccc3)CC2)nc1	-	-	3.4	-
CCOc1c(NN(C)C)c(=O)c1=O	-	-	-	-
CC(=O)Nc1ccc(Br)cc1C(=O)Nc1cc(C(F)(F)F)cc(C(F)(F)F)c1	-	-	-	-
CCOC(=O)COc1cccc([N+](=O)[O-])c1	-	-	3.0	-
COc1ccc(C(=O)CC(C(=O)c2ccccc2)c2ccccc2)cc1 (stereo not drawn)	102.2	-	-	-
COc1ccc(-c2cc(C(F)(F)F)n3nc(C4CC4)cc3n2)cc1	85.0	-	-	-
CSc1cccc(NC(=O)CN2CCN(CC(=O)Nc3cccc(SC)c3)CC2)c1	-	-	-	-
N#CC(C#N)=NNc1ccc(Cl)c(Cl)c1C#N	-	-	-	-
Cc1onc(-c2c(F)cccc2Cl)c1C(=O)Oc1ccccc1	95.4	-	-	-
Cc1ccc(S(=O)(=O)n2nccc2-c2c(C)nc3ccccn23)cc1	87.5	-	-	-
CCOc1ccc(NC(=O)c2cc(C)n(C)n2)cc1	125.7	-	-	-
Cc1c(S(=O)(=O)c2ccc(Cl)cc2)csc1C(=O)Nc1nnc(C2CC2)s1	-	-	-	-
CCOc1ccc(-n2[nH]nnc2=S)cc1	-	-	.	-
CCCCc1ccc(NC=C(C(=O)OCC)C(=O)OCC)c(C)c1	-	-	-	-
Cc1nc2nc(N)[nH]c(=O)c2nc1C	110.9	-	-	-
N#C/C(=C\Nc1cc(C(F)(F)F)cc(C(F)(F)F)c1)C(=O)Nc1ccc(Cl)cc1	-	-	-	-
